# Data reported in PubChem BioAssay AID763 (NMMLSC, 2007).
# Values without a mark were called inactive. No rule for the calls is given here.
# Target: fMet-Leu-Phe receptor (Homo sapiens) (UniProt P21462)
# Test: human FPR1 ligand displacement single-point test – cell-based, single concentration, selectivity assay for FPRL1 ligand SAR project, SAR follow-up (AID 763)
# Details: FPR1-expressing cells, fluorescent ligand binding inhibition, hits give high values; at 5.4 µM unless noted
# Chain of fMet-Leu-Phe receptor (Homo sapiens) (P21462 whole entry, looked up): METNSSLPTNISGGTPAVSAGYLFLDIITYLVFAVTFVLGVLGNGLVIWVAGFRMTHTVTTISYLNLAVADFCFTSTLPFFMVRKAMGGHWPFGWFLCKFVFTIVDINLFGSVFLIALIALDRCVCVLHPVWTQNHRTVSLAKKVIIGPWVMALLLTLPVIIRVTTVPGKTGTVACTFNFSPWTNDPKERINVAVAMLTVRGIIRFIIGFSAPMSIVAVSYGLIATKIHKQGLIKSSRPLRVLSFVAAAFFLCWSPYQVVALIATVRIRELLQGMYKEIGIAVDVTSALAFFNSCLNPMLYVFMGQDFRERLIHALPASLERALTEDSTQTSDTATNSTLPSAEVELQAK
row,Compound,inhibition
1,COc1ccc(-c2nc(N3CCN(Cc4ccc(Cl)cc4)CC3)[nH]c(=O)c2C#N)cc1,-5.9% [at 5.1 µM]
2,COc1ccc(-c2cn3cccnc3n2)cc1NC(=O)Cc1cccc(C)c1,4.7% [at 6 µM]
3,Cc1ccccc1N1CCN(c2nc(-c3ccccc3)c3cc(Br)ccc3n2)CC1,3.5% [at 4.8 µM]
4,O=C(O)/C=C/C(=O)N1CCN(c2nc(-c3ccccc3)c3ccccc3n2)CC1,2.4% [at 5.7 µM]
5,Fc1ccc(-c2cc(C(F)(F)F)nc(N3CCN(Cc4ccccc4)CC3)n2)cc1,0% [at 5.3 µM]
6,COc1ccc(-c2cn3cccnc3n2)cc1NC(=O)c1ccc(C(C)(C)C)cc1,5.7% [at 5.6 µM]
7,COc1cccc(-c2cc(C(F)(F)F)nc(N3CCN(c4ccccc4)CC3)n2)c1,-7.4%
8,COc1ccc(-c2cn3cccnc3n2)cc1NC(=O)c1cccc(C)c1,-4.1% [at 6.2 µM]
9,COc1ccc(-c2cn3cccnc3n2)cc1NC(=O)C1CCCCC1,3.2% [at 6.3 µM]
10,COc1ccccc1-c1cc(C(F)(F)F)nc(N2CCN(C)CC2)n1,5% [at 6.3 µM]
11,CN1CCN(c2nc(-c3ccccc3)c3cc(Cl)ccc3n2)CC1,6.1% [at 6.6 µM]
12,COc1cccc(C(=O)Nc2cc(-c3cn4cccnc4n3)ccc2OC)c1,1% [at 5.9 µM]
13,COc1cc(OC)cc(C(=O)Nc2cc(-c3cn4cccnc4n3)ccc2OC)c1,4.4% [at 5.5 µM]
14,CCOCC(=O)Nc1cc(-c2cn3cccnc3n2)ccc1OC,2.3% [at 6.8 µM]
15,COc1ccc(-c2cn3cccnc3n2)cc1NC(=O)Cc1ccc(Cl)cc1,8% [at 5.7 µM]
16,COc1ccc(-c2cn3cccnc3n2)cc1NC(=O)c1ccccc1OC,3.8% [at 5.9 µM]
17,COc1ccc(-c2cn3cccnc3n2)cc1NC(=O)c1ccc(C)c(C)c1,-2.6% [at 6 µM]

row,Compound,inhibition
1,COc1ccc(-c2cn3cccnc3n2)cc1NC(=O)c1ccccc1Br,0.1% [at 5.3 µM]
2,O=C(O)CC1(CC(=O)N2CCN(c3nc(-c4ccccc4Cl)c4cc(Br)ccc4n3)CC2)CCCC1,-1.2% [at 3.9 µM]
3,COc1ccc(-c2nc(N3CCN(C)CC3)[nH]c(=O)c2C#N)cc1,-1.7% [at 6.8 µM]
4,COc1ccc(-c2cn3cccnc3n2)cc1NC(=O)c1cccc(Cl)c1,3.4% [at 5.9 µM]
5,Cc1ccc(-c2cc(C(F)F)nc(N3CCN(c4ccccc4)CC3)n2)cc1,-2.2% [at 5.8 µM]
6,COc1ccc(-c2cn3cccnc3n2)cc1NC(=O)c1ccc(OC)c(OC)c1,-5.3% [at 5.5 µM]
7,O=C(O)CCC(=O)N1CCN(c2nc(-c3ccccc3Cl)c3cc(Br)ccc3n2)CC1,2.5% [at 4.4 µM]
8,O=C(c1ccccc1)N1CCN(c2nc(-c3ccccc3)c3cc([N+](=O)[O-])ccc3n2)CC1,-6% [at 5.1 µM]
9,CCN1CCN(c2nc(-c3cccc(Cl)c3)c3c(n2)-c2ccccc2OC3)CC1,-9.4% [at 5.5 µM]
10,CC(C)(C)OC(=O)N1CCN(c2nc(-c3ccccc3)c3cc([N+](=O)[O-])ccc3n2)CC1,-8.4% [at 5.1 µM]
11,COc1ccc(-c2cc(C(F)(F)F)nc(N3CCN(c4ccc(F)cc4)CC3)n2)cc1OC,-1.4% [at 4.8 µM]
12,COc1ccc(-c2cc(C#N)nc(N3CCN(c4ccccc4)CC3)n2)cc1,2.6% [at 6 µM]
13,COc1ccc(-c2cn3cccnc3n2)cc1NC(=O)C(C)Oc1ccccc1 (stereo not drawn),3.7% [at 5.7 µM]
14,CCOC(=O)N1CCN(c2nc(-c3ccc(OC)cc3)cc(C(F)(F)F)n2)CC1,-5.3%
15,Brc1ccc2nc(N3CCN(c4ccccc4)CC3)nc(-c3ccccc3)c2c1,0.6% [at 5 µM]
16,COc1ccc(-c2cc(C(F)(F)F)nc(N3CCN(C(c4ccccc4)c4ccccc4)CC3)n2)cc1OC,-2.6% [at 4.2 µM]
